Tests used:
Conditions in all cases: concentration: 1 μM, replicates: in singlicate; n = 1
[1] = system: T1, GRK3
T1 construct: gene ADRBK2

[2] = system: GRK4
[3] = system: GRK7
[4] = system: GSK3A
[5] = system: GSK3B
[6] = system: T2, HASPIN
T2 construct: gene GSG2

[7] = system: HCK
[8] = system: HIPK1
[9] = system: HIPK2
[10] = system: HIPK3
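Note: KINOMEscan kinase panel screen.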

Structure (SMILES)	%Inh [1]	%Inh [2]	%Inh [3]	%Inh [4]	%Inh [5]	%Inh [6]	%Inh [7]	%Inh [8]	%Inh [9]	%Inh [10]
CC(=O)c1c(C)c2cnc(Nc3ccn(C)n3)nc2n(C2CCCC2)c1=O	17%	0%	0%	12%	0%	0%	29%	14%	31%	13%
CNc1cc(-c2ccc3c(N)n[nH]c3c2)nc(N)n1 [GSK2224810]	10%	0%	0%	6%	0%	61%	0%	14%	0%	18%
Cc1c(Cn2c(C)c(C)n3c(=O)cc(N4CCOCC4)nc23)cccc1C(F)(F)F [GSK2328680]	0%	0%	0%	13%	11%	0%	0%	0%	0%	13%
Fc1ccc(-c2nc[nH]c2-c2ccncc2)cc1 [SB-217360]	11%	19%	0%	0%	13%	57%	20%	34%	10%	7%
COc1nccc(-c2c(-c3ccc(F)cc3)ncn2CCCN2CCOCC2)n1 [SB-282852]	14%	23%	37%	17%	10%	0%	0%	46%	76%	0%
Cn1cncc1C(=O)NC1CCN(c2ccnc(Nc3ccc(F)cc3)n2)C1 (centres unmarked) [GSK1379717]	0%	0%	0%	12%	8%	0%	0%	0%	0%	3%
Cc1ccccc1-c1cc(-c2c[nH]nc2-c2ccccn2)ccn1 [GW680061]	37%	0%	0%	0%	1%	0%	0%	4%	0%	10%
Cc1ccc(NC(=O)Nc2ccc(Cl)cc2)cc1-c1ccc(C(=O)Nc2ccncc2)cc1 [GSK1398472]	17%	25%	0%	0%	7%	0%	0%	0%	0%	5%
COc1ccc(Nc2nccc(N3CCC(NC(=O)c4cc5ccccc5s4)C3)n2)cc1 (centres unmarked) [GSK1379738]	0%	0%	0%	11%	14%	24%	0%	0%	0%	7%
COc1ccc(Nc2nccc(-c3ccc(NC(=O)c4cc5cc(F)ccc5[nH]4)cc3)n2)cc1 [GSK1229496]	22%	0%	0%	0%	0%	41%	0%	0%	0%	0%
CS(=O)(=O)Cc1ccc(Nc2nccc(-c3c(-c4cccc(NC(=O)C5CCCCC5)c4)nn4ncccc34)n2)cc1 [GSK350559]	0%	0%	5%	0%	20%	17%	1%	5%	14%	23%
O=c1cc(N2CCOCC2)nc2n(Cc3cccc(Cl)c3Cl)c3ccccc3n12 [GSK2299009]	0%	25%	0%	5%	14%	0%	0%	9%	0%	19%
COC(=O)C(NC(=O)NC1CCN(c2ccnc(Nc3ccc(F)cc3)n2)C1)c1ccccc1 (centres unmarked) [GSK1379712]	18%	0%	0%	16%	4%	0%	0%	12%	0%	48%
Nc1cccc(-c2ccc3c(N)n[nH]c3c2)n1 [GSK2192730]	0%	13%	19%	19%	26%	39%	0%	23%	0%	25%
COC(=O)C(Cc1ccccc1)NC(=O)NC1CCN(c2ccnc(Nc3ccc(F)cc3)n2)C1 (centres unmarked) [GSK1379714]	58%	1%	0%	13%	6%	24%	4%	0%	0%	0%
O=c1cc(N2CCOCC2)nc2n(Cc3ccccc3F)ccn12 [GSK2297428]	0%	0%	0%	80%	3%	35%	0%	33%	0%	35%
Nc1ncnc2occ(-c3ccc4c(c3)CCN4C(=O)Cc3cc(F)ccc3F)c12 [GSK2645446]	0%	0%	0%	0%	2%	0%	0%	0%	0%	0%

Source: publication PMC5540273 (PLoS ONE, 2017)
